An excerpt weighted towards active compounds, which were near 4.1% of everything screened.
DAX1 inh-1: DAX1 (NR0B1) inhibitors on StAR promoter, primary screen, cell-based, luminescence, SF-1 (NR5A1), full-length DAX-1; HEK293T StAR-luciferase reporter, SF-1/DAX-1 repression relief; inhibition, % at 6.8 µM; actives 1.1% (n = 370,000); AID 652010, 2013;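 active = inhibition above the mean over all tested compounds plus 3 SD, cut at about 3.6% in these data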;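 also: higher inhibition means more luminescence from relief of DAX-1 repression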
ssDAF-12 act: S. stercoralis DAF-12 nuclear receptor activators, primary screen, cell-based, luminescence, HEK293, GRIP1 co-expression, lit1-tk-luc | activation, % at 6.8 µM | Nuclear hormone receptor DAF-12 (Strongyloides stercoralis) | HEK293 ssDAF-12/GRIP1 lit1-tk-luc reporter; % of 3 µM dafachronic acid response | actives 1% (n = 370,000);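 active = activation above the mean over all tested compounds plus 3 SD, cut at about 0.9% in these data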
DAX1 inh-2: DAX1 (NR0B1) inhibitors, primary screen, cell-based, HEK293, Gal4-DAX1, luciferase luminescence; Nuclear receptor subfamily 0 group B member 1 (Homo sapiens), P51843; actives 0.99% (n = 340,000); inhibition, % at 6.75 µM; HEK293 Gal4-DAX1 luciferase reporter;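 active = inhibition above the mean over all tested compounds plus 3 SD, cut at about 4.2% in these data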;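 also: inhibition shows as a rise in luminescence from relieved DAX1 repression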
hcDAF-12 act: H. contortus DAF-12 nuclear receptor activators, primary screen, cell-based, luminescence, HEK293, lit1-tk-luc reporter; activation, % at 6.8 µM; AID 652067, 2013; HEK293 hcDAF-12 lit1-tk-luc reporter; 0% DMSO, 100% Δ7-dafachronic acid; actives 1.4% (n = 370,000);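 active = activation above the mean of all tested compounds plus 3 SD, cut at about 5.5% in these data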
hgDAF12 agonist: H. glycines DAF-12 receptor agonists, primary screen, cell-based, luminescence, HEK293, GAL4 fusion, UAS-luciferase. activation, % at 6.8 µM. Nuclear hormone receptor DAF-12 (Heterodera glycines), GAL4 fusion. HEK293 GAL4-hgDAF12 UAS-luciferase reporter, agonist luminescence; normalized to butyrate control. actives 1.8% (n = 370,000);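 active = activation above a cutoff set at the mean of all screened compounds plus 3 SD, cut at about 10% in these data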
DAX1 inh confirm: DAX1 (NR0B1) inhibitors relieving SF-1 repression, confirmation, cell-based, luminescence, HEK293T, full-length DAX-1, SF-1 activated StAR promoter. inhibition, % at 6.8 µM. actives 87% (n = 2,400). shares compounds with DAX1 inh-1. HEK293T StAR-promoter luciferase reporter, SF-1/DAX-1 repression. AID 652134, 2013;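 active = inhibition above the average of every tested compound plus 3 SD, cut at about 3.8% in these data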
SF1 mutant ctr: StAR reporter signal changes without DAX1, counter-screen for DAX1 inhibitor project, cell-based, luminescence, AF-2 mutant SF-1, transactivation | shares compounds with DAX1 inh-1 | HEK293 StAR-luciferase, SF-1 AF2 mutant | inhibition, % at 6.8 µM | actives 78% (n = 2,400);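 active = inhibition above the mean of all tested compounds plus 3 SD, cut at about 3% in these data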
LXR ag: LXR agonists, Gal4 luciferase reporter, confirmation, counter-screen for hcDAF-12 agonist project, cell-based, luminescence, HEK293, H. contortus campaign; shares compounds with hcDAF-12 act; activation, % at 6.8 µM; 3,400 tested, under 10 active; HEK293 Gal4-LXR tk-luc reporter, 24 h; normalized: DMSO 0%, positive control 100%;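 active = mean percent activation of the reporter above a cutoff set as the average over tested compounds plus their standard deviation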
Target sequence (P55055 whole entry, looked up, the tested form may be a part): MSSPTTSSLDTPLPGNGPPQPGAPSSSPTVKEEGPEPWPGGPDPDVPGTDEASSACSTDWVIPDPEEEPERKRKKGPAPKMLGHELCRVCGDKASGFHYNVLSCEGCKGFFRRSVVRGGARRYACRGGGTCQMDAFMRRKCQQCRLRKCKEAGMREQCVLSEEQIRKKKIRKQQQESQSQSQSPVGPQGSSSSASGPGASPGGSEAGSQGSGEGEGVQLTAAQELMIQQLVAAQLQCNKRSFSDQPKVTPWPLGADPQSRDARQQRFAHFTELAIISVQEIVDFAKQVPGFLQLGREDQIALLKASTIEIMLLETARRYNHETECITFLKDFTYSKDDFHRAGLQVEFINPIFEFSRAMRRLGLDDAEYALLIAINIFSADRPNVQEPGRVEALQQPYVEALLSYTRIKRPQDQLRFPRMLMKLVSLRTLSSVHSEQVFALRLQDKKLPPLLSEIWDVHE
hcDAF12 ag: H. contortus DAF-12 receptor agonists, confirmation, cell-based, luminescence, HEK293, lit1-tk-luc, triplicate; shares compounds with hcDAF-12 act; HEK293 hcDAF-12 lit1-tk-luc reporter; % of Δ7-dafachronic acid response; activation, % at 6.8 µM; actives 61% (n = 3,400);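 active = mean activation across triplicate tests above the threshold derived from the earlier primary screen, cut at about 5.5% in these data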
hgDAF12 conf: H. glycines DAF-12 receptor agonists, confirmation, cell-based, luminescence, HEK293, GAL4-LBD fusion. shares compounds with hgDAF12 agonist. HEK293 GAL4-hgDAF12 luciferase reporter, agonist mode; percent of butyrate response. activation, % at 6.8 µM. actives 80% (n = 3,300). AID 743050, 2013;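 active = mean activation over triplicate wells above the hit cutoff derived from the earlier primary screen, cut at about 11% in these data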
LXRb DAF12 ctr: LXR agonists, Gal4 luciferase reporter, confirmation, counter-screen for hgDAF-12 agonist project, cell-based, luminescence, HEK293, H. glycines campaign | shares compounds with hgDAF12 agonist | 3,300 tested, under 10 active | activation, % at 6.8 µM | 24 h;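 active = mean activation of the triplicate above a set limit carried over from the primary screen, none filed active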
Hits are given with their value; . = inactive; / = no result shown.

SMILES	DAX1 inh-1	ssDAF-12 act	DAX1 inh-2	hcDAF-12 act	hgDAF12 agonist	DAX1 inh confirm	SF1 mutant ctr	hgDAF12 conf	LXRb DAF12 ctr	others
O=C(Nc1ccc2c(c1)CCC2)c1ccccc1Br	6.8	.	7.6	7.2	18	14	6.6	17	.	LXR ag=.;hcDAF12 ag=.
Cc1ccc(-c2cnc3c(Cl)c(C)nn3c2)cc1	6.6	.	.	.	24	.	.	18	.
OC[C@H]1O[C@@H](c2nc3ccc(-c4nc(-c5cccs5)no4)cc3[nH]2)C[C@@H]1O	4.8	.	/	6.1	15.1	10.5	8.7	15.9	.
Cn1nnnc1SCC(=O)Nc1ccc2c(c1)OCCO2	6.5	.	.	.	15	8.2	.	14	.
O=C(CC(=O)c1ccccn1)c1ccccc1	6.0	.	.	.	14.4	8.6	5.2	15.7	.
CCN(CC1CCCO1)C(=O)CCc1nnc(Cc2ccc3c(c2)OCO3)o1 (stereo unspecified)	.	.	.	.	.	/	/	/	/
Cc1csc(NC(=O)c2ccc(C)c([N+](=O)[O-])c2)n1	5.9	.	.	12	15	7.7	4.7	18	.	LXR ag=.;hcDAF12 ag=10
C/C(=N/NC(=O)CSc1nnc(SCc2ccc(C)cc2)s1)c1cccc(O)c1	.	.	/	.	.	/	/	/	/
O=C(O)c1ccc(N/N=C/C(Br)=C/c2ccccc2)cc1	5.2	.	.	8.1	22.1	13.2	4.2	/	/	LXR ag=.;hcDAF12 ag=13.1
N#Cc1ccccc1Sc1ccccc1C(=O)NCC(c1ccco1)N1CCCCC1 (stereo unspecified)	.	.	.	.	.	/	/	/	/
Cn1c(/N=C(\N)c2ccccc2)nc2ccccc21	8.4	1.7	4.5	14.1	20.8	13.0	9.9	20.3	.	LXR ag=.;hcDAF12 ag=17.1
C=CCN1[C@H](C#N)[C@@H](c2ccc(C#Cc3ccccc3OC)cc2)[C@H]1CO	.	.	/	.	.	/	/	/	/
O=C(/C=C/c1ccccc1[N+](=O)[O-])NCc1ccc(Cl)cc1	.	.	.	.	.	/	/	/	/
CN(Cc1ccc(Cl)cc1Cl)C(=O)CCNC(=O)c1ccco1	.	.	.	.	.	/	/	/	/
N=NC(=O)c1ccccc1Nc1c(O)[nH]c2ccccc12	6.1	2.3	.	13	15	11	7.8	16	.	LXR ag=.;hcDAF12 ag=14
CCC[C@H]1[C@@H](NC(=O)c2cccc(Cl)c2)CC[C@@]23CCCN2C(=O)CCC[C@@H]13	/	.	/	.	.	/	/	/	/
O=C(N/N=C/C(Br)=C/c1ccccc1)C(O)c1ccccc1 (stereo unspecified)	.	.	.	.	.	/	/	/	/
CCCc1ccc(OCc2ccc(C(=O)N/N=C/c3cccnc3)o2)cc1	5.9	.	.	.	14	6.9	4.3	17	.
c1ccc(-c2nc(-c3nccc4ccccc34)oc2-c2ccccc2)cc1	4.8	3.0	5.0	15	18	4.8	.	19	.	LXR ag=.;hcDAF12 ag=5.7
COc1ccc(NC(=O)c2cc3ccccc3oc2=O)cc1	6.7	1.1	.	5.8	23	.	.	.	.
Cc1ccc2oc(C(=O)NCC(c3ccco3)N3CCCC3)c(C)c2c1 (stereo unspecified)	.	.	.	.	.	/	/	/	/
COc1ccc(C(=O)NN/C(=N/S(=O)(=O)c2ccc(C)cc2)c2ccccc2)cc1	4.6	0.9	.	.	14	9.2	4.4	19	.
Cc1ccc(-n2c(SCC(=O)c3ccc(F)cc3)nnc2-c2cnccn2)cc1	.	.	/	.	.	/	/	/	/
COC(=O)C1CCN(c2nc3ccccc3nc2C(C#N)C(=O)OCC(C)C)CC1 (stereo unspecified)	.	.	.	.	.	/	/	/	/
COc1ccccc1C(=O)NC1CCCCN(Cc2ccc(Cl)cc2)C1=O (stereo unspecified)	.	.	/	.	.	/	/	/	/
SMILES	DAX1 inh-1	ssDAF-12 act	DAX1 inh-2	hcDAF-12 act	hgDAF12 agonist	DAX1 inh confirm	SF1 mutant ctr	hgDAF12 conf	LXRb DAF12 ctr	others
COC(=O)[C@]12CCCCC=C1N(Cc1ccc(OC)cc1)C(=O)[C@@H]2CC(=O)NCCC(C)C	.	.	/	.	.	/	/	/	/
Cc1ccccc1C(=O)n1ccc2ccc(-c3ccc4ccn(Cc5ccccc5)c4c3)cc21	.	.	/	.	.	/	/	/	/
Cc1ccc2nsnc2c1NC(=S)NC(=O)c1ccco1	.	.	.	.	.	/	/	/	/
CCCC[C@@H](CCCc1ccc(F)cc1)CCC(=O)N(c1ccccc1)c1ccccc1	.	.	/	.	.	/	/	/	/
OCCCCCN=c1cc(-c2ccccc2)oc2ccc(Cl)cc12	.	.	.	.	.	/	/	/	/
Cc1n(CC(=O)c2ccc(F)cc2)c2ccccc2[n+]1C	.	.	.	.	.	/	/	/	/
COc1cc2c(cc1NC(=O)C(C)Sc1nc3ccccc3n1C)oc1ccccc12 (stereo unspecified)	.	.	.	.	.	/	/	/	/
C=CCNc1cccc2c1S(=O)(=O)N[C@@H](C)CO2	.	.	/	.	.	/	/	/	/
CC(=O)Oc1oc(-c2ccccc2)nc1C=Nc1ccccc1	.	.	.	.	.	/	/	/	/
O=C(NCCc1ccccc1)c1cnc2ccccn2c1=O	5.2	.	.	.	14	13	5.7	13	.
Cc1ccnc(NC(=O)c2cccc(S(=O)(=O)N3CCCc4ccccc43)c2)c1	7.7	.	.	.	13	9.1	6.4	12	.

Assay outcomes (PubChem BioAssay)
